The source of these data is PubChem BioAssay AID485297 (National Center for Advancing Translational Sciences (NCATS), 2010).

Hit rate of the full screen: of about 320,000 compounds, about 9,100 (2.8%) were called active. Inconclusive results (about 3%) are left out. Calls come from the whole dose curve; as a rule, active = well fitted activation curve with a large enough effect; inconclusive = small, poorly fitted or top-dose-only effect; inactive = no such curve, though single readings can be large or run the other way. What follows is part of a selection rich in actives, with near analogues and random picks from the rest. Entries that show only a call come without a potency.
Potency is the fitted concentration of half-maximal effect.

A short description of the assay: qHTS Assay for Rab9 Promoter Activators. Note: nearly all actives have a fitted effect of over 60% in size. To be noted: Huh7 Rab9 promoter-luciferase reporter, luminescence, 24 h; series mostly up to 9.22 µM. A digest of the protocol:
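Steps: seed 1500 Huh7 Rab9-luc cells per well, rest 2 h at 37 °C; add compound in DMSO; incubate 24 h; add luciferase reagent, 10 min ambient; read luminescence.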
On the technique in general: Quantitative high-throughput screening tests each substance at several concentrations.
For `CN(C)CCCN(C(=O)c1ccc(S(=O)(=O)N2CCCCCC2)cc1)c1nc2ccc(Br)cc2s1`, the Potency entry is “inactive”.
`Cc1ccc(NNC(=O)c2cccs2)cc1Cl`: the Potency result was “inactive”.
The same measure for `C(=N/Nc1cc(N2CCOCC2)nc(N2CCOCC2)n1)/c1ccccc1`: “inactive”; for `NC(=O)CSc1nnc(NC(=O)c2ccc(Br)o2)s1`: “inactive”.
As for `C=CCc1c(C)nc2cc(-c3ccccc3)[nH]n2c1=O`, the Potency was 1410 nM (active).
The same measure for `Cc1cc(C(=O)Nc2ccc(C)c(S(=O)(=O)N3CCOCC3)c2)c2ccccc2n1`: “inactive”; for `O=C(CCNC(=O)c1ccc([N+](=O)[O-])cc1)NC1CCCCC1`: “inactive”; for `Cc1cccc(-c2nc3ccc(C(=O)NCCN4CCN(C)CC4)cc3nc2-c2cccc(C)c2)c1`: “inactive”.
Take `CCOC(=O)N1CCC(NC(=O)c2cnn3ccccc23)CC1`: the Potency result was “inactive”.
With `COc1ccc(N(CCC(=O)NCCc2ccccc2)S(=O)(=O)c2ccc(C)cc2C)cc1`, the Potency entry was “inactive”.
As for `CCC(=O)c1c[nH]c(C(=O)NCC2CCCO2)c1` (stereo not given), the entry is “inactive”; as for `Cc1ccc(C(=O)NCC(c2cccs2)N(C)C)cc1S(=O)(=O)N1CCOCC1` (stereo not given), “inactive”.
As for `Cc1cc(CN(C)C(=O)c2cc(COc3ccc(C)c(C)c3)on2)n[nH]1`, the figure is 2000 nM (active); as for `Cc1nonc1NC(=O)CSc1nc2ccccc2cc1C#N`, “inactive”.
For `CC(C)N(Cc1nc(-c2ccc3c(c2)OCO3)no1)CC1CCC(=O)N1` (stereo not given), the Potency entry is “inactive”.
Consider `N#Cc1nc(Cc2ccccc2)oc1NCCc1ccccc1`, for which the Potency was 3160 nM (active).
Turning to `Cc1ccc(/C=C/C(=O)OCC(=O)NCc2ccc(Cl)cc2)o1`, the Potency result is “inactive”.
In the case of `NC1CCN(O)C1=O` (stereo not given), the Potency entry is “inactive”.
For the compound `NC(=O)Cc1ccc2c(c1)[nH]c1ccccc12`, the Potency entry was “inactive”.
With `Cc1cc(C)n2nc(C(=O)OCC(=O)N(C)CC(=O)Nc3ccc(F)cc3)nc2n1`, the Potency result is “inactive”.
Turning to `O=C(CN1CCN(c2ccccc2F)CC1)c1ccc2c(c1)OCO2`, the Potency result was “inactive”.
As for `O=C(Nn1cnc2ccccc2c1=O)c1ccccc1`, the entry is “inactive”; as for `COc1cc2ccccc2cc1C(=O)Nc1nc(C)c(C(C)=O)s1`, 3980 nM (active).
As for `O=C(CN(CC1CCCO1)C(=O)CNS(=O)(=O)c1ccc(F)cc1)NCc1ccco1` (stereo not given), the entry is “inactive”.
`CCn1nc(C(=O)Nc2ccc(N3CCOCC3)cc2)c2ccccc2c1=O`: the Potency entry is “inactive”.
As for `O=C(CNC(=O)c1ccc2ccccc2c1)Nc1ncccc1O`, the entry is “inactive”.
As for `CCN(CC)S(=O)(=O)c1cc(C(=O)Nc2cc(S(=O)(=O)N3CCOCC3)ccc2N2CCCC2)ccc1F`, the Potency entry is “inactive”.
As for `CC1CCCN(S(=O)(=O)c2ccc(C(=O)Nc3nnc(-c4ccncc4)o3)cc2)C1` (stereo not given), the figure is 1410 nM (active); as for `CCc1ccc(-c2nn(-c3ccccc3C)cc2C(=O)N2CCN(C3CCS(=O)(=O)C3)CC2)cc1` (stereo not given), “inactive”; as for `Cc1cnc(NC(=O)CSc2c(Cl)cccc2Cl)s1`, “inactive”.
The same measure for `O=C(Nc1ccon1)c1cccc(Cl)c1`: “inactive”; for `COc1ccc(NS(=O)(=O)c2ccc3oc(SCC(N)=O)nc3c2)cc1`: “inactive”.
Consider `CCN(CC(=O)Nc1c(F)cccc1F)C(=O)c1ccc(-c2ccccc2)cc1`, for which the Potency entry is “inactive”.
As for `O=C(O)c1ccc2c(c1)C(=O)N(c1ccc(/C=C/C(=O)c3ccccc3)cc1)C2=O`, the entry is “inactive”; as for `C=CCn1c(Oc2ccc(C(=O)OC)cc2)nc2c1c(=O)n(C)c(=O)n2C`, “inactive”; as for `O=C(OCc1nnc(-c2ccccc2)o1)c1ccc2c(c1)C(=O)N(CCc1ccccc1)C2=O`, “inactive”.
As for `C(=N\Nc1ccc2ccccc2n1)/c1ccc2c(c1)OCO2`, the figure is 100 nM (active).
The same measure for `CC(C)CN(C(=O)CSc1ncnc2sccc12)C1CCS(=O)(=O)C1` (stereo not given): “inactive”; for `O=C(CCS(=O)(=O)Cc1ccccc1)Nc1ccc2c(c1)OCCO2`: “inactive”.
Regarding `CC(NC(=O)c1ccc(S(=O)(=O)Nc2ccccc2)cc1)c1ccc(S(N)(=O)=O)cc1` (stereo not given), the Potency entry is “inactive”.
As for `Nc1ncc(-c2cc3ccccc3oc2=O)s1`, the figure is 1120 nM (active); as for `CCc1ccc(NC(=O)N2CCN(c3ccccc3)CC2)cc1`, “inactive”.
Regarding `O=C(/C=C/c1ccco1)NC(=S)Nc1ccccc1Br`, the Potency result was “inactive”.
The same measure for `CCOc1ccc(/C=N/Nc2nncc(-c3ccccc3)n2)cc1OC`: “inactive”; for `Cc1ccc(NC(=O)Cc2nc(COC(=O)C(C)NS(=O)(=O)c3ccc(C)cc3)cs2)cc1` (stereo not given): “inactive”.
As for `FC(F)(F)Oc1ccc(-c2cn3cccnc3n2)cc1`, the figure is 2510 nM (active).
The same measure for `CCOc1ccc(NC(=O)COC(=O)C2CCC(=O)N2)c([N+](=O)[O-])c1` (stereo not given): “inactive”.
For the compound `CN(C)c1ccnc(Nc2ccc(F)cc2)c1C#N`, the Potency result is “inactive”.
The same measure for `O=C(Nc1nnc(CCN2CCCCC2)s1)c1cccc(Cl)c1`: “inactive”.
As for `COc1ccc2oc(-c3cccc(NC(=O)CSc4ccc(Cl)cc4)c3)nc2c1`, the figure is 3550 nM (active); as for `CC1CCCC(NC(=O)c2cc(-c3ccncc3)nc3ccccc23)C1C` (stereo not given), “inactive”; as for `COc1cc(OC)cc(-c2c(-c3cccs3)c3cc(-c4ccc(OC)nc4)ccc3n2C)c1`, “inactive”.
As for `NS(=O)(=O)c1ccc(CCNC(=O)COC(=O)COc2cccc(C(F)(F)F)c2)cc1`, the entry is “inactive”.
With `Cc1ccc(-n2c(C)cc(C(=O)CSc3nnc4ccccn34)c2C)cc1`, the Potency was 398 nM (active).
As for `CC(=O)Nc1cccc(C(=O)OCC(=O)NCc2cc(C)c(O)c(C)c2)c1`, the entry is “inactive”; as for `Cc1ccc(C)c(NC(=O)CCC(=O)NNC(=O)c2cccs2)c1`, “inactive”; as for `C=CCN1C(=O)c2ccc(C(=O)N3CCC(C(=O)OCC)CC3)cc2C1=O`, “inactive”.
The same measure for `Cc1ccc(-n2cc3ccc([N+](=O)[O-])cc3n2)cc1`: 355 nM (active); for `O=C(OCC(=O)N1CCc2ccccc21)c1ccc([N+](=O)[O-])cc1`: “inactive”; for `COC(=O)c1ccc(C(=O)NC2CC(C)(C)Cc3c2cnn3-c2ccc(F)cc2)nc1` (stereo not given): “inactive”.
The same measure for `CCc1ccccc1NC(=O)CSc1nnc(-c2ccncc2)o1`: “inactive”; for `Cc1ccc(C)c(NC(=O)C(c2ccccc2)N2CCN(CC(=O)NC3CC3)CC2)c1` (stereo not given): “inactive”.
`Cc1ccc2[nH]cc(CCCN3C(=O)c4ccccc4C3=O)c2c1`: the Potency result was “inactive”.
The same measure for `O=C(c1cc(-c2ccc(O)cc2)on1)N1CCOCC1`: 1120 nM (active); for `Cc1nn(Cc2ccc(Cl)cc2)c(Cl)c1/C=N/NC(=O)c1cccnc1`: “inactive”.
On to `O=C(NC1CCCC1)c1ccc(Br)s1`, for which the Potency result was “inactive”.
The same measure for `COc1ccc(-n2ncc3c(N4CCCc5ccccc54)ncnc32)cc1`: 794 nM (active).
The same measure for `Cc1nc2ccc(NC(=O)C3CCCCC3)cc2s1`: “inactive”; for `CC(C)(C)OC(=O)NCCCCCNC(=O)c1nc[nH]c1C(=O)NCc1ccccc1`: “inactive”; for `COc1ccccc1-c1cc(C(=O)N2CCCCC2)no1`: 3550 nM (active).
